Reference: article PMC5540273 (PLoS ONE, 2017)

system: ABL2; conditions: concentration: 1 μM, replicates: in singlicate; n = 1
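Further: KINOMEscan kinase panel screen.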

| Compound | %Inh |
| --- | --- |
| CCCCc1nn2ncccc2c1-c1ccnc(NC2CC2)n1 [GW684374] | 0% |
| COC(=O)C(NC(=O)NC1CCN(c2ccnc(Nc3ccc(F)cc3)n2)C1)c1ccccc1 (centres unmarked) [GSK1379712] | 0% |
| O=c1cc(N2CCOCC2)nc2n(Cc3ccccc3F)ccn12 [GSK2297428] | 8% |
| COc1cc2ncnc(Nc3cccc(Br)c3)c2cc1OC.Cl [GI230329] | 18% |
| CS(=O)(=O)Cc1ccc(Nc2nccc(-c3c(-c4cccc(NC(=O)C5CCCCC5)c4)nn4ncccc34)n2)cc1 [GSK350559] | 5% |
| Cc1cnc(N)c(/C=C/c2cncc(C(=O)NCCc3ccc(Cl)cc3Cl)c2)c1.Cl [GSK190937] | 11% |
| CS(=O)(=O)CCNCc1nc(-c2ccc3ncnc(Nc4ccc5c(cnn5Cc5ccccc5)c4)c3c2)cs1.Cl.Cl [GW569716] | 13% |
| CC[C@@H]1CO[C@H](C(=O)Nc2ccccc2)CN1c1cc(-c2ccc3c(N)n[nH]c3c2)nc(NC)n1 [GSK2376236] | 0% |
| CC(=O)c1c(C)c2cnc(Nc3ccc(N4CCNCC4)cn3)nc2n(C2CCCC2)c1=O | 0% |
| COc1ccc(-c2coc3ccc(-c4nnc(C)o4)cc23)cc1 | 0% |
| Cc1c(Cn2c(C)c(C)n3c(=O)cc(N4CCOCC4)nc23)cccc1C(F)(F)F [GSK2328680] | 11% |
| CNc1cc(-c2ccc3c(N)n[nH]c3c2)nc(N)n1 [GSK2224810] | 0% |
| Cc1ccc(NC(=O)c2ccc(Cl)cc2)cc1-c1ccc(C(=O)Nc2ccncc2)cc1 [GSK1398467] | 20% |
| CCn1c(-c2ccccc2)nc2cnccc21 [SB-733416] | 5% |
| CN1c2ccc(-c3ccc(C(N)=O)cc3)cc2-c2[nH]ncc2S1(=O)=O | 0% |
| CS(=O)(=O)CCNCc1nc(-c2ccc3ncnc(Nc4ccc(OCc5ccccc5)c(Cl)c4)c3c2)cs1.Cl [GW582764] | 21% |
| COC(=O)c1cccc(NC(=O)NC2CCN(c3ccnc(Nc4ccc(OC)cc4)n3)C2)c1 (centres unmarked) [GSK1379746] | 13% |
| NS(=O)(=O)c1cccc(N/C=C2\C(=O)Nc3ccc(S(=O)(=O)Cc4c(Cl)cccc4Cl)cc32)c1 [GSK398099] | 14% |
| CC(=O)c1cccc(NC(=O)NC2CCN(c3ccnc(Nc4ccc(F)cc4)n3)C2)c1 (centres unmarked) [GSK1379710] | 0% |

| Compound | %Inh |
| --- | --- |
| O=C1NC(=O)C(c2ccc(Cl)cc2)=C1Nc1cccc(Cl)c1 [SB-317651] | 0% |
| Cc1ccc(-c2nc(Nc3ccncc3)c3ccccc3n2)s1 [GSK189015] | 21% |
| Cn1cnc2c(N)ncnc21 [SKF-97623] | 2% |
| CNc1nc(-c2ccc3c(N)n[nH]c3c2)cc(N2C[C@@H](C(=O)NC3CCCCC3)OC[C@H]2C)n1 [GSK2375584] | 3% |
| O=C(Nc1n[nH]c2nc(-c3ccco3)c(Br)cc12)C1CCN(Cc2ccccc2)C1.O=C(O)[C@H](O)[C@@H](O)C(=O)O (centres unmarked) [SB-742034] | 4% |
| COc1ccc(Nc2nccc(NCCNC(=O)Nc3cc(C)ccc3C)n2)cc1 [GSK1379899] | 5% |
| CC(C)c1cc(-c2ccc3c(N)n[nH]c3c2)nc(N)n1 [GSK2250882] | 13% |
| O=C(Nc1n[nH]c2nc(-c3cccs3)c(Br)cc12)C1CCCC1 [SB-743341] | 5% |
| O=C1NC(=O)C(c2ccc(Cl)cc2)=C1Nc1ccc(O)cc1 [SB-340867] | 0% |
| COc1ccc(Nc2nccc(N3CCC(NC(=O)C(C)c4ccc(Cl)cc4)CC3)n2)cc1 (centres unmarked) [GSK1379812] | 28% |
| CC(C)c1ccc(O)cc1Nc1ccnc2ccc(C(F)(F)F)cc12 [GW482059] | 3% |
| CCn1c(-c2c(N)noc2C)nc2cnccc21 [SB-737856] | 13% |
| COc1ccc(Nc2nccc(N3CCC(NC(=O)C(C)c4ccc(Cl)cc4)C3)n2)cc1 (centres unmarked) [GSK1379735] | 18% |
| O=c1cc(N2CCOCC2)nc2n(Cc3cccc(Cl)c3Cl)c3ccccc3n12 [GSK2299009] | 16% |
| CC(=O)c1c(C)c2cnc(Nc3ccn(C)n3)nc2n(C2CCCC2)c1=O | 0% |
| Cc1nccc(-c2c(-c3ccc(F)cc3)ncn2CCCN2CCOCC2)n1.Cl [SB-282975] | 22% |
| COc1ccc(CSc2nnc(-c3ccc4c(c3)CCO4)o2)cc1 | 8% |
| Cc1ccc(NC(=O)Nc2ccc(Cl)cc2)cc1-c1ccc(C(=O)Nc2ccncc2)cc1 [GSK1398472] | 28% |

system: ACVR1B; conditions: concentration: 1 μM, replicates: in singlicate; n = 1

| Compound | %Inh |
| --- | --- |
| CCCCc1nn2ncccc2c1-c1ccnc(NC2CC2)n1 [GW684374] | 0% |
| COC(=O)C(NC(=O)NC1CCN(c2ccnc(Nc3ccc(F)cc3)n2)C1)c1ccccc1 (centres unmarked) [GSK1379712] | 0% |
| O=c1cc(N2CCOCC2)nc2n(Cc3ccccc3F)ccn12 [GSK2297428] | 0% |
| COc1cc2ncnc(Nc3cccc(Br)c3)c2cc1OC.Cl [GI230329] | 0% |
| CS(=O)(=O)Cc1ccc(Nc2nccc(-c3c(-c4cccc(NC(=O)C5CCCCC5)c4)nn4ncccc34)n2)cc1 [GSK350559] | 0% |
| Cc1cnc(N)c(/C=C/c2cncc(C(=O)NCCc3ccc(Cl)cc3Cl)c2)c1.Cl [GSK190937] | 0% |
| CS(=O)(=O)CCNCc1nc(-c2ccc3ncnc(Nc4ccc5c(cnn5Cc5ccccc5)c4)c3c2)cs1.Cl.Cl [GW569716] | 0% |
| CC[C@@H]1CO[C@H](C(=O)Nc2ccccc2)CN1c1cc(-c2ccc3c(N)n[nH]c3c2)nc(NC)n1 [GSK2376236] | 0% |
| CC(=O)c1c(C)c2cnc(Nc3ccc(N4CCNCC4)cn3)nc2n(C2CCCC2)c1=O | 0% |
| COc1ccc(-c2coc3ccc(-c4nnc(C)o4)cc23)cc1 | 12% |
| Cc1c(Cn2c(C)c(C)n3c(=O)cc(N4CCOCC4)nc23)cccc1C(F)(F)F [GSK2328680] | 20% |
| CNc1cc(-c2ccc3c(N)n[nH]c3c2)nc(N)n1 [GSK2224810] | 21% |
| Cc1ccc(NC(=O)c2ccc(Cl)cc2)cc1-c1ccc(C(=O)Nc2ccncc2)cc1 [GSK1398467] | 0% |
| CCn1c(-c2ccccc2)nc2cnccc21 [SB-733416] | 0% |
| CN1c2ccc(-c3ccc(C(N)=O)cc3)cc2-c2[nH]ncc2S1(=O)=O | 3% |
| CS(=O)(=O)CCNCc1nc(-c2ccc3ncnc(Nc4ccc(OCc5ccccc5)c(Cl)c4)c3c2)cs1.Cl [GW582764] | 0% |
| COC(=O)c1cccc(NC(=O)NC2CCN(c3ccnc(Nc4ccc(OC)cc4)n3)C2)c1 (centres unmarked) [GSK1379746] | 0% |
| NS(=O)(=O)c1cccc(N/C=C2\C(=O)Nc3ccc(S(=O)(=O)Cc4c(Cl)cccc4Cl)cc32)c1 [GSK398099] | 0% |
| CC(=O)c1cccc(NC(=O)NC2CCN(c3ccnc(Nc4ccc(F)cc4)n3)C2)c1 (centres unmarked) [GSK1379710] | 0% |

| Compound | %Inh |
| --- | --- |
| O=C1NC(=O)C(c2ccc(Cl)cc2)=C1Nc1cccc(Cl)c1 [SB-317651] | 0% |
| Cc1ccc(-c2nc(Nc3ccncc3)c3ccccc3n2)s1 [GSK189015] | 0% |
| Cn1cnc2c(N)ncnc21 [SKF-97623] | 0% |
| CNc1nc(-c2ccc3c(N)n[nH]c3c2)cc(N2C[C@@H](C(=O)NC3CCCCC3)OC[C@H]2C)n1 [GSK2375584] | 0% |
| O=C(Nc1n[nH]c2nc(-c3ccco3)c(Br)cc12)C1CCN(Cc2ccccc2)C1.O=C(O)[C@H](O)[C@@H](O)C(=O)O (centres unmarked) [SB-742034] | 20% |
| COc1ccc(Nc2nccc(NCCNC(=O)Nc3cc(C)ccc3C)n2)cc1 [GSK1379899] | 0% |
| CC(C)c1cc(-c2ccc3c(N)n[nH]c3c2)nc(N)n1 [GSK2250882] | 0% |
| O=C(Nc1n[nH]c2nc(-c3cccs3)c(Br)cc12)C1CCCC1 [SB-743341] | 17% |
| O=C1NC(=O)C(c2ccc(Cl)cc2)=C1Nc1ccc(O)cc1 [SB-340867] | 0% |
| COc1ccc(Nc2nccc(N3CCC(NC(=O)C(C)c4ccc(Cl)cc4)CC3)n2)cc1 (centres unmarked) [GSK1379812] | 0% |
| CC(C)c1ccc(O)cc1Nc1ccnc2ccc(C(F)(F)F)cc12 [GW482059] | 0% |
| CCn1c(-c2c(N)noc2C)nc2cnccc21 [SB-737856] | 0% |
| COc1ccc(Nc2nccc(N3CCC(NC(=O)C(C)c4ccc(Cl)cc4)C3)n2)cc1 (centres unmarked) [GSK1379735] | 19% |
| O=c1cc(N2CCOCC2)nc2n(Cc3cccc(Cl)c3Cl)c3ccccc3n12 [GSK2299009] | 0% |
| CC(=O)c1c(C)c2cnc(Nc3ccn(C)n3)nc2n(C2CCCC2)c1=O | 2% |
| Cc1nccc(-c2c(-c3ccc(F)cc3)ncn2CCCN2CCOCC2)n1.Cl [SB-282975] | 36% |
| COc1ccc(CSc2nnc(-c3ccc4c(c3)CCO4)o2)cc1 | 0% |
| Cc1ccc(NC(=O)Nc2ccc(Cl)cc2)cc1-c1ccc(C(=O)Nc2ccncc2)cc1 [GSK1398472] | 0% |
